Most compounds without a hit are left out; they make up all but 6.9% or so of the library.
NR3A LBD binder – NR3A (human) ligand-binding domain modulation | NR3A LBD differential scanning fluorimetry, Tm shift; 0% = protein alone, 100% = glycine-bound protein | Tm shift relative to glycine control, % at 25 µM | hit rate 2.5% among 340,000;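 active = melting temperature shift of at least 10% of the positive control shift, at one fixed dose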
SKKanGAS inh – SKKanGAS growth inhibition | S. pyogenes SKKanGAS, kanamycin growth, BacTiter-Glo, 6 h | inhibition, % at 7.5 µM | hit rate 1.3% among 300,000;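 active = mean replicate score, as percent of positive control median, at least 50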;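 also: strain carries kanamycin resistance gene driven by streptokinase promoter and grows in 40 µg/ml kanamycin; loss of luminescence reflects streptokinase promoter inhibition or plain growth inhibition; 0% = median of DMSO wells and 100% = positive control at its reference dose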
Mdm2 MdmX PPI – human Mdm2/MdmX binding inhibition | inhibition, % at 8 µM | SaOS-2 split-luciferase Mdm2/MdmX complementation, luminescence | O15151+Q00987 | AID 485346 | hit rate 3% among 330,000;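 active = inhibition of at least 50% at 8 µM in the primary screen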
CSC inhib – cancer stem cell inhibition; AID 2717; inhibition, % at 7.5 µM; cancer stem cell-like cells viability, luminescence; hit rate 1.1% among 300,000; in the data active = inhibition above about 75%; tested in HMLE shEcad cells
MPTP block – blocks calcium-induced mitochondrial swelling. hit rate 1.4% among 360,000. isolated mouse mitochondria, Ca2+ swelling absorbance, 30 min. inhibition, % at 10 µM;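 active = inhibition of 50% or more, scaled per plate between neutral and stimulator controls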;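 also: 0% = DMSO wells given calcium and 100% = 1 mM EGTA wells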
Beta apoptosis – blocks beta cell apoptosis. INS-1E cytokine-induced death, ATP luminescence, 48 h; percent of positive-control rescue, neutral wells zero. protection from apoptosis, % (concentration not given with the values). hit rate 0.8% among 300,000;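 active = Every replicate reaches about 75%, or at least half do and their mean reaches it too, limit read from the data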;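 also: 0% = cytokine-treated negative control wells and 100% = positive control rescue; higher means more ATP so stronger rescue from cytokine killing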
* = called active by the depositor; . = not tested or not shown.

SMILES | NR3A LBD binder | SKKanGAS inh | Mdm2 MdmX PPI | CSC inhib | MPTP block | Beta apoptosis
O=C(NCc1ccco1)C(=O)c1cn(CC(=O)N2CCCCC2)c2ccccc12 | 2 | . | -4 | -12 | 0 | 3
COc1ccc(N2C(N)=NC(N)=NC2(C)C)cc1 | 0 | 73* | . | -15 | -1 | 10
COc1ccc2cc(C(=O)N/N=C/c3cc(OC)c(OC)c(OC)c3)[nH]c2c1 | 19* | 26 | 2 | 19 | 1 | 5
COc1ccccc1CNC(=O)CCCNC(=O)Cn1cnc2sc(C)c(C)c2c1=O | 1 | 5 | 15 | -37 | -2 | -4
COc1ccc(CCN=C(N)NS(=O)(=O)c2ccc3ccccc3c2)cc1 | 18* | -2 | -15 | -2 | 3 | .
CN(C)S(=O)(=O)N1CCC(Oc2ccc(C(=O)NCCc3cscn3)cc2)CC1 | 13* | -1 | -10 | -10 | -1 | -7
Cc1cccc(NC(=O)c2ccc([N+](=O)[O-])s2)c1C | -1 | 14 | 23 | 49 | 8 | 105*
O=C(N/N=C/c1cc(Cl)cc(Cl)c1O)c1ccncc1 | -3 | 88* | 34 | 9 | 7 | 51
CN1CCC(=NNC(=O)CSc2ccc(Cl)cc2)CC1 | 21* | 2 | -12 | 3 | -4 | -3
Cc1ccc(CN2C(=O)c3ccccc3NC2c2cc(Br)ccc2O)cc1 (stereo not drawn) | 22* | 104* | 11 | 110* | 23 | 3
OCCCCc1nccc2c1[nH]c1ccccc12 | 12* | -5 | -3 | -11 | 1 | -1
COc1ccc([C@H]2CC(=O)C=C(c3ccc(F)cc3OCc3ccccc3)C2)cc1OC | 12* | . | 33 | 20 | 1 | 14
Cc1n[nH]c(C)c1S(=O)(=O)N1CCOCC1 | 14* | -9 | 36 | -8 | -4 | -10
COc1ccc(OC)c(NC(=O)CSc2nnc(-c3cccnc3)s2)c1 | -18 | -10 | 19 | -21 | 1 | 99*
CC1(C)Oc2ccc3ccc(=O)oc3c2/C(=C/NNC(N)=S)C1=O | 1 | 82* | 8 | 4 | 0 | 12
COc1cc(/C=C2\SC(=S)NC2=O)ccc1OS(=O)(=O)c1ccccc1 | . | 23 | 0 | 97* | . | 113*
O=[N+]([O-])c1ccc(CN2CCN(Cc3c[nH]c4ccccc34)CC2)cc1 | 0 | . | -3 | -16 | 2 | 3
O=C(/C=C/c1cccs1)Nc1ccc(N2CCOCC2)c(S(=O)(=O)Nc2cc(Cl)ccc2Cl)c1 | 10* | 40 | 41 | 32 | 5 | 17
COc1ccc(N2CCN(C(=O)CNC(=O)Cc3ccc(Cl)cc3)CC2)cc1 | 13* | -3 | 43 | 2 | -2 | -5
CCCn1c(=S)[nH]c2cc(C(=O)N3CCN(C4CCCCC4)CC3)ccc2c1=O | 15* | -17 | 17 | 8 | 3 | 3
COc1cc(NC(=O)Nc2nc(C(N)C(C)C)cs2)cc(OC)c1OC (stereo not drawn) | . | . | . | . | 0 | .
O=C(Nc1ccc(F)cc1F)NC1CCN(S(=O)(=O)c2ccc(F)cc2)CC1 | 5 | -1 | 22 | -1 | -1 | -4
COc1ccc(C(=O)N/N=C/c2ccc(OC)c(OS(=O)(=O)c3ccccc3)c2)cc1 | 13* | -2 | 2 | 42 | 3 | 3
Cc1cc(Cl)ccc1OCC(=O)OCC(=O)NCCNC(=O)COC(=O)COc1ccc(Cl)cc1C | 12* | . | . | . | 0 | .
CCn1cc(C2Nc3ccccc3C(=O)N2O)c(C)n1 (stereo not drawn) | 2 | -2 | 6 | -12 | 1 | -4
SMILES | NR3A LBD binder | SKKanGAS inh | Mdm2 MdmX PPI | CSC inhib | MPTP block | Beta apoptosis
O=C(Cc1csc(N2CCOCC2)n1)N/N=C/c1ccc(Cl)cc1Cl | -1 | 1 | -9 | -3 | 1 | -2
CCCCCCCSc1nnc(N)s1 | -2 | -2 | 21 | 21 | 4 | .
COc1ccc(NC(=O)C(Cl)=C(Cl)Cl)cn1 | 0 | 2 | 5 | . | -3 | .
COc1cccc(/C=N/NC(=S)Nc2cccc(S(=O)(=O)N(C)C)c2)c1 | -3 | -1 | 0 | -6 | 4 | -1
Oc1ccc(C[C@H]2CN([C@@H](Cc3ccc(O)cc3)CN3CCC[C@@H]3CN3C(=S)NC[C@@H]3Cc3ccccc3)C(=S)N2CC2CCCCCC2)cc1 | . | . | . | . | 1 | .
CC(C)c1nnc(NC(=O)CCC(=O)Nc2ccc3cn[nH]c3c2)s1 | 0 | -2 | 8 | 0 | 3 | -8
O=C(Nc1ccc(F)cc1)c1cccc(N2C(=O)C3C4C=CC(C4)C3C2=O)c1 (stereo not drawn) | 18* | 22 | 21 | -17 | -2 | 3
COc1cc(OC)cc(C(=O)NNC(=O)C(=O)Nc2cc(OC)c(Cl)cc2OC)c1 | -9 | 54* | 15 | 2 | 48 | 18
